# Six1-Eya2 blk = Six1/Eya2 interaction inhibition; Q15475+O00167; AlphaScreen GST-Six1/His-Eya2 binding, biochemical; stronger effect = lower value; activity change, % (no concentration beside the values); actives 0.56% (n = 360,000); AID 651725; in the data active = activity change below about -65%; inconclusive = mostly about -30% to -63%
#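 Compounds are tested against tagged Six1 and Eya2 proteins bridged by glutathione donor and nickel acceptor beads; after a one-hour incubation at 37 °C without light, AlphaScreen emission is recorded.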
# TDP1 inh = inhibitors of human tyrosyl-DNA phosphodiesterase TDP1. Q9NUW8. recombinant TDP1, AlphaScreen DNA substrate cleavage. Potency, µM (doses to about 130 µM), for the others: top-dose activity change, negative = inhibition, usual class: inhibitors. actives 0.28% (n = 350,000). AID 485290; note: potency is the fitted concentration of half-maximal effect; nearly all actives have a fitted effect of over 40% in size
# Target sequence (Q9NUW8 whole entry, looked up): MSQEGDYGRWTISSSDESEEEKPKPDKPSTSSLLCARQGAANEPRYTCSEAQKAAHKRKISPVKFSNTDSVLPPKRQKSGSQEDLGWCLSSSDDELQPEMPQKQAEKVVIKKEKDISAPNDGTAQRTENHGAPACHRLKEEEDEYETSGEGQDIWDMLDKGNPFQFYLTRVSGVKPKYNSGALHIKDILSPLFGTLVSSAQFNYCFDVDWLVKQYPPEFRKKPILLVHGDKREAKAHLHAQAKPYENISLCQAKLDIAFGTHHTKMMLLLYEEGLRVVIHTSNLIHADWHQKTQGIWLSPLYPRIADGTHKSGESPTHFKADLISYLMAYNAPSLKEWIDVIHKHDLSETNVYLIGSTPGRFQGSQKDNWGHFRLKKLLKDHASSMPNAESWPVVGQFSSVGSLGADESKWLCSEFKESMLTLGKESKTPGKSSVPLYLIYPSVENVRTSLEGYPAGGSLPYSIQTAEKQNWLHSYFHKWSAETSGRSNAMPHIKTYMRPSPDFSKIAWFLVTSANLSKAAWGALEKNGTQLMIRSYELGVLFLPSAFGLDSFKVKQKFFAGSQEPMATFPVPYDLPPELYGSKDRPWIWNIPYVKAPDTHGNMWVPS
#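 AlphaScreen read-out: signal falls as enzyme removes the 3' tyrosine-FITC from a 5'-biotinylated DNA oligo (15 nM, 5 min, RT). Enzyme was E. coli-made recombinant Tdp1 at 1 nM, exposed to compound for 15 min beforehand; beads 10 ug/ml, 10 min.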
# IL-1B inflam inh = blocks inflammasome-driven IL-1 beta release; AID 743279; actives 4.7% (n = 360,000); THP-1 LPS/ATP IL-1B secretion, AlphaLISA, 16 h; stronger effect = lower value; activity change, % at 57.5 µM; in the data active = activity change below about -50%; inconclusive = mostly about -30% to -49%
#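 Secreted IL-1B measured by AlphaLISA bead assay after 16 h compound exposure of THP-1 cells; compounds (final up to 57.5 uM) added 1 h before LPS (250 ng/mL) and ATP (1.25 mM) stimulation; lower signal means less secretion.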
# DT40 TDP1 CPT = DT40-hTDP1 cell growth loss with CPT. chicken DT40 Tdp1-/-;hTDP1 cells + 20 nM CPT, ATP luminescence, 48 h. Potency, µM (top dose mostly 46.2 µM), without a hit: at the highest dose activity change, negative = growth inhibition, actives largely listed as inhibitors. actives 12% (n = 420,000). AID 686979; note: potency is the fitted concentration of half-maximal effect; nearly all actives have a fitted effect of over 55% in size
#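 Chicken DT40 Tdp1-/- cells complemented with human TDP1, 400 cells/well, exposed to compounds plus 20 nM camptothecin for at least 48 h at 37 C; viability read as ATP content by CellTiter-Glo luminescence.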
# TDP1 cell noCPT = qHTS for Inhibitors of human tyrosyl-DNA phosphodiesterase 1 (TDP1): qHTS in cells in absence of CPT; DT40 Tdp1-/- hTDP1 cells, no CPT, ATP luminescence, 48 h; Potency, µM (series often up to 46.2 µM), for inactives: top-dose activity change, negative = growth inhibition, most hits filed as inhibitors; actives 15% (n = 420,000); note: potency is the fitted concentration of half-maximal effect; nearly all actives have a fitted effect of over 55% in size
#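 Luminescent ATP content (CellTiter-Glo) served as the growth readout. Knockout chicken DT40 cells expressing human TDP1 were exposed to compounds without camptothecin for a minimum 48 hr at 37 °C.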
# CtBP-E1A blk = inhibitors of CtBP/E1A interaction; AlphaScreen GST-E1A/His-CtBP binding, 1536-well; stronger effect = lower value; activity change, % (concentration not given with the values); actives 0.49% (n = 340,000); AID 651724; in the data active = activity change below about -65%; inconclusive = mostly about -30% to -63%
#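 In 5 uL wells, 23 nL compound meets equimolar GST-E1A and His-CtBP (5X stock 125 nM each) for 2 h, 37 °C. Beads (5X, 50 ug/mL) then 1 h, 37 °C, dark.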
# An asterisk follows results filed as active; ? = inconclusive; . = no result shown; ! = a repeat was not active; [ ] = remark or other dose. Shown are actives, neighbours in structure and some others; about 18% of the full set was active somewhere. Unless noted, calls come from the whole dose curve; as a rule, active = well fitted curve in the direction sought with a large enough effect; inconclusive = small, poorly fitted or top-dose-only effect, or another doubt; inactive = no such curve, though single readings can be large; an effect the other way counts as inactive or inconclusive. % is set by controls: 0 for no effect and ±100 for the full control effect.
SMILES,Six1-Eya2 blk,TDP1 inh,IL-1B inflam inh,DT40 TDP1 CPT,TDP1 cell noCPT,CtBP-E1A blk
CC(C)C(c1nnnn1C(C)(C)C)N1CCC(Cc2ccccc2)CC1 (configuration not stated),2.4,7.9%,-76.4*,?,?,-0.2
Cc1cn2c(=O)cc(COc3ccc(NC(=O)c4cccc(F)c4)cc3)nc2s1,.,1.3%,.,32.0%,-8.4%,.
CC1=NN(C(N)=S)C(=O)C1N=Nc1ccc(C)cc1C (configuration not stated),.,5.1%,.,.,.,.
O=C(Nc1ccc(F)c(Cl)c1)N1CCC2(CC1)Oc1ccccc1C(=O)N2Cc1ccccc1F,.,-2.0%,.,?,11.6µM*,.
COc1cccc2nccc(/C=C/c3ccc(N(C)C)cc3)c12,.,.,.,31.6µM*,12.6µM*,.
O=C(Nc1cccc(-c2nc3ncccc3o2)c1)c1ccc(-c2cccc(Cl)c2Cl)o1,.,.,.,5.8µM*,6.51µM*,.
CC(C)(C)OC(=O)N1CCC(C(=O)Nc2ccc(C(=O)NCCc3ccccc3)cc2)CC1,5.9,.,28.3,?,10.3µM*,-9.6
COc1cc(OC)cc(C(=O)Nc2ccc(C(=O)c3ccncc3)cc2)c1,-10.6,4.7%,-24.3,?,?,-6.1
O=C(CCN1CCN(C(=O)c2ccccc2)CC1)c1ccc(Br)cc1,7.4,8.9%,-23.3,7.31µM*,8.2µM*,2.6
C[C@@H]1CN(C(=O)c2nc3ccc(Cl)cn3c2CNCC[C@@H]2C[C@@H]3C=C[C@H]2C3)C[C@H](C)O1,13.1,2.7%,-2.7,?,?,-10.6
O=C(NCC(c1cccs1)N1CCOCC1)c1ccc(Cl)nc1 (configuration not stated),1.7,0.0%,28.7,-9.3%,16.2%,-5.0
CCOC(=O)/C=c1\s/c(=C\c2ccc(C(=O)OC)cc2)c(=O)n1CC(=O)Nc1ccccc1,2.0,4.8%,3.2,16.4µM*,?,6.3
COc1ccc(-c2cc3nc(C)c(CCC(=O)NC4CCCCC4)c(C)n3n2)c(OC)c1,.,-1.2%,.,?,?,.
CC1(C)Cc2ccccc2-c2nnc(C(F)(F)F)n21,-1.9,-2.7%,-12.2,-19.0%,-15.7%,-11.7
O=C(NNS(=O)(=O)c1ccc(F)cc1)c1sccc1-n1cccc1,-2.2,2.5%,-1.3,-8.6%,-11.8%,.
Cc1nc2ccc(S(=O)(=O)Nc3cc(-c4nc5cccnc5s4)ccc3C)cc2s1,-25.5,-1.3%,42.0,?,20.6µM*,-18.8
Cc1cc(=O)[nH]c(NN=C2CCCCC2C)n1 (configuration not stated),3.7,.,-0.8,?,18.4µM*,3.7
O=C(O)c1ccc(O)cc1O,1.4,1.7%,1.7,-14.0%,-12.0%,7.8
Cc1ccc2nc(C(F)(F)F)c(C#N)c(N)c2c1,-4.6,0.0%,-101.4*,20.6µM*,16.4µM*,-1.8
COC(=O)[C@]12CCCCC=C1N(Cc1ccco1)C(=O)[C@H](CC(=O)NCc1cccs1)C2,-10.9,.,3.1,?,23.1µM*,-13.1
O=C(Cc1ccc2c(c1)OCCO2)N/N=C/c1ccco1,43.1,0.4%,-13.7,2.4%,-9.4%,.
CSCC[C@H](NC(=O)OC(C)(C)C)C(=O)N1CCC(C(=O)N[C@@H](C)C(=O)O)CC1,4.2,5.8%,17.6,-10.0%,-4.0%,8.0
CCCc1[nH]nc2c1C(C1CCCCC1)C(C#N)=C(N)O2 (configuration not stated),1.0,3.1%,-94.6*,?,?,-1.7
O=C(O)c1ccccc1Nc1ccccc1,3.9,4.8%,8.7,20.6µM*!,?,-1.7
O=C(OCCN1CCOCC1)c1ccc(OCCN2CCOCC2)cc1,17.1,-1.3%,-10.6,3.2%,-0.8%,-1.4
N#Cc1ccccc1NC(=O)C(=O)NCC(c1cccnc1)N1CCN(c2ccccc2)CC1 (configuration not stated),.,5.2%,.,?,-18.4%,.
CCc1nc2ccccc2nc1N1CCN(S(=O)(=O)c2ccccc2)CC1,0.3,1.2%,-90.1*,?,16.4µM*,7.6

# Screening results (PubChem)
